In PubChem BioAssay AID2685 (National Center for Advancing Translational Sciences (NCATS), 2010):
Hit rate of the full screen: of about 320,000 compounds, about 2,100 (0.66%) were called active. Not shown: some 53% with an inconclusive outcome. Calls follow the shape of the dose curve; as a rule, active = well fitted inhibition curve with a large enough effect in the signal ratio, with a control signal flat (not every such curve was filed as active); inconclusive = small, poorly fitted or top-dose-only effect, or effect the other way, or a change in a side signal; inactive = flat fitted curve, though single readings scatter; the % refers to the signal ratio. For the sample, actives were picked, then their nearest neighbours and some compounds at random.

Assay: qHTS Assay for Lipid Storage Modulators in Drosophila S3 Cells;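 as to cell number change: cells counted by Cell Tracker Red CMTPX staining in the red channel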; as to lipid storage change, negative = inhibition: % is scaled to controls: 0 for no effect and ±100 for the full control effect
Conditions: BODIPY lipid droplet fluorescence, 18-24 h, cells fed with added oleic acid; cell number change: measured here: cell count max response; series mostly up to 46.1 µM; lipid storage change, negative = inhibition: at the top concentration
Outline: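 Laser-scanning cytometry quantifies lipid droplet accumulation (500–530 nm total intensity; droplet/cell object ratio) in oleic acid-fed (400 uM added) Drosophila S3 cells treated with a concentration series. 20 uM Triacsin C defined 100% inhibition.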
Potency is read from the fitted curve at half-maximal effect.

SMILES	lipid storage change, negative = inhibition	cell number change	Potency	outcome
CCC(C(=O)NC1CCCCC1)n1c2ccccc2c2nc(=O)cc(C)n21 (stereo not drawn)		1.33%		inactive
Cc1ccc(N(Cc2ccccc2)C(=O)c2cccc(S(=O)(=O)N3CCN(C)CC3)c2)cc1		-1.81%		inactive
Cc1cccc2cc3c(NC(=O)C(C)(C)C)nn(CC(C)C)c3nc12	-8.08% (inactive)	-9.6%		
O=C(CCN1C(=O)/C(=C/c2ccccc2Cl)SC1=S)Nc1ccccn1		-0.66%	20.6 µM (active)	
COc1ccc(-n2c(O)c(/C=N/NS(=O)(=O)c3cccc([N+](=O)[O-])c3)c3ccccc3c2=O)cc1OC		-20.8%	16.4 µM (active)	
CCN(CC)c1ccc(/C=C(/C#N)C(=O)NCc2ccccc2)o1		-20.4%	2.06 µM (active)	
COc1cccc2cc(C(=O)NCCc3ccccc3)c(=O)oc12	6.67% (inactive)	4.66%		
O=C(N/N=C\c1cn(-c2ccccc2)nc1-c1ccccc1)c1ccc(Br)o1		6.81%	23.1 µM (active)	
COc1ccc(Nc2c3c(nc4ccccc24)CCC3)cc1	5.42% (inactive)	21.3%		
Cc1ccc(-c2ccc3nnc(SCC(=O)NCC4CCCO4)n3n2)cc1 (stereo not drawn)		7.62%		inactive
Cc1ccc(NC(=O)c2ccc(S(=O)(=O)N3CCC(C)CC3)cc2)cc1		29.6%		inactive
O=C(O)C1CCCCC1C(=O)NCCCc1ccccc1 (stereo not drawn)	-24.2% (inactive)	-1.96%		
Cc1c(C(=O)Nc2ccc(OC(F)(F)F)cc2)sc2nc3n(c(=O)c12)CCC3		2.69%		inactive
CC1CN(S(=O)(=O)c2ccc(C(=O)Nc3nnc(-c4ccccn4)o3)cc2)CC(C)O1 (stereo not drawn)	-3.48% (inactive)	10.4%		
CSC1=NCCN1S(=O)(=O)c1ccc2ccccc2c1	3.31% (inactive)	1.31%		
NC(=O)CSc1nccn1Cc1ccccc1		-3.05%		inactive
Cc1cccc(N(Cc2cc(=O)[nH]c3ccccc23)C(=O)C(C)C)c1	-11.5% (inactive)	-7.9%		
CC(C)OC(=O)CSc1nc2c(cc1C#N)CCCCC2	-3.11% (inactive)			
O=C(Nc1cccc(O)c1)C(=O)Nc1ccccn1	16% (inactive)	0.58%		
CC(=O)c1c(C(C)=O)c(C)n(-c2ccc(C)c(NC(=O)c3ccccc3Cl)c2)c1C	7.18% (inactive)	-18.6%		
Cc1c(C(=O)n2cnc3ccccc32)cccc1[N+](=O)[O-]		23.4%		inactive
COc1cccc(CNC(=O)CCn2c(=O)c3cccn3c3cccnc32)c1	-26% (inactive)	1.83%		
O=C(Nc1ccccc1N1CCCCC1)c1ccc(-c2ccc(Cl)cc2)o1		1.36%	14.6 µM (active)	
O=C(CN1C(=O)c2ccccc2S1(=O)=O)Nc1ccccc1C(=O)NCc1ccco1	13.6% (inactive)	-1.22%		

SMILES	lipid storage change, negative = inhibition	cell number change	Potency	outcome
COc1ccc(CNC(C)C23CC4CC(CC(C4)C2)C3)c(OC)c1OC (stereo not drawn)	-4.64% (inactive)	0.296%		
CCCC(C(=O)NC1CCCC1)N(C(=O)c1snc(C(N)=O)c1N)c1ccc(F)cc1 (stereo not drawn)	23.9% (inactive)	-10.5%		
Cc1cccc(NC(=O)C2CCN(S(=O)(=O)c3cccs3)CC2)n1				inactive
COc1ccc(C(C(=O)NC2CCCC2)N(C(=O)c2ccco2)c2ccc3c(c2)OCO3)cc1OC (stereo not drawn)	17.5% (inactive)			
CCOc1cc(/C=N/NC(=O)c2cccnc2)ccc1OC(=O)c1ccco1	-11.5% (inactive)	-16.1%		
COc1cccc(/C=N/NC(N)=S)c1OCc1cccc(Cl)c1		0.0836%	8.2 µM (active)	
COc1ccc(NC(=O)c2oc3ccccc3c2CSC)cn1		1.61%	23.1 µM (active)	
CCCNc1nc2ccccc2c(=O)[nH]1	8.85% (inactive)	-7.59%		
COc1ccc(-c2c3c(=O)n(C)c(=O)n(C)c3cn2-c2ccccc2O)cc1		9.81%		inactive
Nc1ccc(C(=O)OCCCc2nc3ccccc3[nH]2)cc1	5.83% (inactive)	0.404%		
Cc1cc(Br)c2nc3c(c(C(=O)O)c2c1)CCCCC3	-4.98% (inactive)	-0.276%		
COc1ccccc1NC(=O)C1=C(C)Nc2nc(CCCO)nn2C1c1ccc2c(c1)OCO2 (stereo not drawn)		-2.99%		inactive
Oc1ccc(C[C@@H]2CNCCN2CCc2cccc3ccccc23)cc1	9.05% (inactive)	-30.1%		
CCCNS(=O)(=O)c1cccc(C(=O)OCc2cc(=O)oc3cc(OC)ccc23)c1		20.2%	0.326 µM (active)	
COc1ccccc1NS(=O)(=O)c1ccc(C(=O)NCC(c2ccccc2OC)N(C)C)cc1 (stereo not drawn)	-24.9% (inactive)	13%		
CN(CC(=O)Nc1ccc(N2CCOCC2)cc1)CC(=O)Nc1ccc(N2CCOCC2)cc1	6.32% (inactive)	-8.37%		
Cc1ccc(C(=O)NC(Cc2c[nH]c3ccccc23)C(=O)O)cc1 (stereo not drawn)		8.72%	16.4 µM (active)	
CC(O)CNC12CC3CC(CC(C3)C1)C2 (stereo not drawn)	-12.7% (inactive)			
COc1ccc(Nc2cc(C)c3cc([N+](=O)[O-])ccc3n2)cc1	-8.57% (inactive)	3.7%		
CCC(C)(C)NC(=O)CN(Cc1cccs1)C(=O)C(=O)Nc1ccc2c(c1)OCCO2	-17.7% (inactive)	3.41%		
CC(c1ccccn1)N(CCN(C)C)C(=S)Nc1cccc(F)c1 (stereo not drawn)				inactive
CS(=O)(=O)c1ccc(S(=O)CC(=O)OCc2ccccc2)c([N+](=O)[O-])c1 (stereo not drawn)		-65.2%	29.1 µM (active)	
COc1ccc(NC(=O)C(CC(C)C)NC(=O)C2CCCCC2)c(OC)c1 (stereo not drawn)	-6.75% (inactive)	-5.85%		
O=C(/C=C/c1ccc([N+](=O)[O-])cc1)c1cccs1	7.23% (inactive)	1.74%		

SMILES	lipid storage change, negative = inhibition	cell number change	Potency	outcome
CCc1ccc(N(CC(=O)O)S(=O)(=O)c2c(C)noc2C)cc1	-21% (inactive)	7.92%		
COC(=O)C1(C(F)(F)F)N=C(C(F)(F)F)Nc2ccc(Cl)cc21 (stereo not drawn)	-2.99% (inactive)	5.94%		
Cc1ccccc1C(=O)N1CCN(c2ccc(NC(=O)c3cccnc3)cc2)CC1	-0.627% (inactive)	24.6%		
Cn1cc(CN2CCC(N3CCNC(=O)CC3)CC2)c(-c2ccccc2F)n1	-10.8% (inactive)	-9.69%		
O=[N+]([O-])c1ccc(/C=N/Nc2nc(N3CCCCC3)nc(N3CCCCC3)n2)cc1	11.3% (inactive)	-0.784%		
Cc1cccc(Cn2c(N(C)CCO)nc3c2c(=O)[nH]c(=O)n3C)c1	7.8% (inactive)	28.6%		
O=C(Nc1ccccc1)N(CCN1CCOCC1)Cc1cccc(Cl)c1		-10.2%		inactive
CC(NC(=O)C12CC3CC(CC(C3)C1)C2)C(=O)N/N=C/C1=C(N2CCOCC2)C(=C\c2cccc([N+](=O)[O-])c2)/CC1 (stereo not drawn)		4.98%	13 µM (active)	
COc1ccc(Cc2c(Cl)ncnc2Cl)cc1		-13.7%	18.4 µM (active)	
Cn1c(COc2ccc(Cl)cc2)nnc1SCC(=O)NC1CCCC1		17.9%	14.6 µM (active)	
CCOC(=O)c1cc(=O)c2c([N+](=O)[O-])ccc(OC)c2o1	-7.08% (inactive)	-14.1%		
Cc1csc(NC(=O)CSc2nc3ccccc3c3c2CCCC3)n1	-3.82% (inactive)	1.26%		
COc1ccc(/C=N/S(=O)(=O)c2ccc(C)cc2)cc1	-20.7% (inactive)			
COc1cccc(-c2cccc(NC(=O)C3CCN(Cc4ccc(CO)o4)CC3)c2)c1		-8.92%		inactive
CCC(c1nnc(SCC(=O)Nc2ccc(N3CCOCC3)cc2)n1Cc1ccccc1)N(C)C (stereo not drawn)				inactive
CC(=O)NC(Cc1ccccc1F)C(=O)NC1CCN(C(=O)NCc2ccccc2)CC1 (stereo not drawn)		-14.1%	6.51 µM (active)	
COc1ccc(C(=O)NCCNc2nc3ccc(C)cc3cc2C#N)cc1		-23.8%	20.6 µM (active)	
O=C(NC1CC2CCCC(C1)N2C(=S)NCCc1ccccc1)C1CC1 (stereo not drawn)	-39.3% (inactive)	-26.1%		
Cc1nc(C(C)NC(=O)CCc2nnc(-c3ccsc3)o2)cs1 (stereo not drawn)	11.3% (inactive)	-5.47%		
Cc1ccc(-c2cc(C(=O)NCCCN3CCCC3)c3ccccc3n2)cc1C	-11.6% (inactive)			
Cc1ccc(NC(=O)Cn2c(O)c(N=NC(N)=O)c3ccccc32)cc1	-14.8% (inactive)	-8.5%		
CC(C)COc1ccccc1C(=O)NC(CO)C(=O)O (stereo not drawn)		-5.46%		inactive
O=C(Nc1nnc(SCC(=O)N2CCOCC2)s1)c1ccccc1	-24.1% (inactive)			
CC(=O)c1sc(NC(=O)c2cc(=O)c3ccccc3o2)nc1C	-6.15% (inactive)	-11.4%		

SMILES	lipid storage change, negative = inhibition	cell number change	Potency	outcome
Cc1cc(=O)n2nc(N3CCCC(C(=O)N4CCN(C)CC4)C3)sc2n1 (stereo not drawn)	2.59% (inactive)	-3.39%		
O=C(C1=C(O)C(=O)N(CCCn2ccnc2)C1c1ccccc1)c1ccco1 (stereo not drawn)	-22.1% (inactive)	-0.647%		
O=C(CN1C(=O)NC2(CCCCCC2)C1=O)NCc1cccs1	1.88% (inactive)	-8.23%		
O=[N+]([O-])c1ccccc1S(=O)(=O)N1CCSCC1	25.8% (inactive)	-12%		
CC1Cc2ccccc2N1C(=O)c1cc2cccnc2n(C)c1=O (stereo not drawn)	4.14% (inactive)	1.02%		
O=C(Nc1cccc(C(F)(F)F)c1)c1cncs1	-24.4% (inactive)			
CC(C)Oc1cccc(C(=O)O)c1		0.0714%	16.4 µM (active)	
CC(C)OCCCNC(=O)CCC(=O)NNc1nc2ccccc2c2nc(-c3ccccc3)nn12		-5.84%	11.6 µM (active)	
C/C(CS(=O)(=O)c1ccccc1)=N\O	-23.4% (inactive)	-17.1%		
CCCCNC(=O)CN(c1cc(C(F)(F)F)ccc1Cl)S(C)(=O)=O	2.61% (inactive)	5.68%		
N#CCCN1CCN(S(=O)(=O)c2ccc(S(=O)(=O)NC3CC3)cc2)CC1	23.6% (inactive)	17.2%		
Fc1ccccc1OCCCCN1CCCCC1	-16.9% (inactive)	6.04%		
Cc1ccc(NC2OC(CO)C(O)C2O)cc1[N+](=O)[O-] (stereo not drawn)	-8.08% (inactive)	-2.09%		
COc1cc(Cl)cc(C(=O)O)c1OCC(=O)O		3.53%		inactive
Cc1csc(NC(=O)CCC(=O)N(CC(=O)NC2CCCC2)Cc2ccco2)n1	8.55% (inactive)	5.63%		
OCC1(CCc2ccccc2)CCN(Cc2ccccc2Cl)CC1	5.38% (inactive)	4.39%		
Cc1ccc(N2CCN(/N=C/c3ccccc3)CC2)cc1		-1.14%		inactive
O=C(NC(=S)NNC(=O)c1ccco1)c1ccc(F)cc1		4.58%	18.4 µM (active)	
O=C(CCN1CCCC1=O)NC1CCCc2c1cnn2-c1ccccc1F (stereo not drawn)		11%		inactive
CC(=O)c1c(C)nn(C(C)CC(=O)O)c1C (stereo not drawn)	-5.84% (inactive)	-4.59%		
Cn1c(C(=O)O)cc2c(=O)n3ccccc3nc21	-0.14% (inactive)	3.26%		
NCCNC[C@@H]1COC2(CCCCCCCCCCC2)O1	-8.63% (inactive)	6.45%		
